# Assay results from PubChem BioAssay (NCATS).
# Records with an inconclusive call do not appear. Entries that show only a call come without a potency. Activity calls are given as the source filed them. The call rests on the fitted dose curve; in most records, active means well fitted inhibition curve with a large enough effect; inconclusive means small, poorly fitted or top-dose-only effect; inactive means flat fitted curve, though single readings scatter.
# Test system: CRL-7250
# Assay: qHTS assay to identify novel small-molecules to repurpose for Merkel cell carcinoma treatment (AID 1296009); further: nearly all actives have a fitted effect of over 60% in size
# Conditions: MCC and control cell lines, CellTiter-Glo viability, 72 h; series mostly up to 92 µM
# Procedure, shortened: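 After compound transfer in DMSO, plates were kept 72 hr at 37 degree celsius. Luminescent ATP signal from CellTiter-Glo served as viability measure, normalized against DMSO and no-cell controls.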
SMILES,Potency,outcome
O=C(Nc1ccc(-c2ccc(Cl)c(Cl)c2)cc1)C1=C(O)c2ccccc2S(=O)(=O)N1,inactive,
CC(C)C1C(OC(=O)/C=C/c2ccccc2)CC2(C)OC2CCC2(C)OC2C1O (stereo not drawn),inactive,
Cc1ccc([C@@H]2CC=C(C(=O)O)[C@H](c3ccc(C(C)(C)C)cc3)N2S(=O)(=O)c2ccc(C)cc2)cc1,inactive,
COc1ccc(C2(O)c3c(ccc4c3OC(C)(CCC=C(C)C)C=C4)NC(=O)C2OC)cc1 (stereo not drawn),inactive,
C/C(=C/CCC(CO)C1CCC2(C)C3CCC4C(C)(C)C(OC5OC(CO)C(O)C(O)C5O)CC(O)C45CC35CCC12C)COC1OC(CO)C(O)C(O)C1O (stereo not drawn),inactive,
C[C@@H]1O[C@@H](OC2C(CO)OC(OCC3OC(OC(=O)[C@]45CCC(C)(C)CC4C4=CCC6[C@@]7(C)CC[C@@H](O)[C@](C)(C(=O)O)C7CC[C@@]6(C)[C@]4(C)CC5)C(O)C(O)C3O)C(O)C2O)[C@H](O)[C@H](O)[C@H]1O (stereo partly drawn),,inactive [at 9.27 µM]
C=C(C)C1CCC2(C(=O)O[C@@H]3O[C@H](CO[C@@H]4O[C@H](CO)[C@@H](O)[C@H](O)[C@H]4O)[C@@H](O)[C@H](O[C@@H]4O[C@@H](C)[C@H](O)[C@@H](O)[C@H]4O)[C@H]3O)CCC3(C(=O)O)C(CCC4C5(C)CCC(O)C(C)(C)C5CCC43C)C12 (stereo partly drawn),,inactive [at 9.27 µM]
COC(=O)[C@@H](NC(=O)[C@H](CC(C)C)NC(=O)N(Cc1ccccc1)C[C@@H](O)[C@H](Cc1ccccc1)NC(=O)OC(C)(C)C)C(C)C,,inactive [at 9.27 µM]
